The text below walks through data of PubChem BioAssay (NCATS).

Records with an inconclusive call do not appear. Calls of active or inactive are those of the source. Calls come from the whole dose curve; as a rule, active = well fitted curve in the direction sought with a large enough effect; inconclusive = small, poorly fitted or top-dose-only effect, or another doubt; inactive = no such curve, though single readings can be large; an effect the other way counts as inactive or inconclusive.

Assay [1] is described as follows: Quantitative High-Throughput drug screen in 47 multiple myeloma cell lines against the NCATS MIPE library collection: FR4_PLB cell viability assay (AID 1918924; note: nearly all actives have a fitted effect of over 35% in size). To be noted: FR4_PLB myeloma cells viability, CellTiter-Glo ATP, 48 h; series mostly up to 45.8 µM. The procedure, abridged: (§1)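 Luminescent ATP measurement with CellTiter-Glo gives viability, scaled between DMSO-only wells (100%) and media-only wells (0%). Cells, 500 per well, faced library compounds for 48 hours at 37C.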

Assay [2] can be described thus: Quantitative High-Throughput drug screen in 47 multiple myeloma cell lines against the NCATS MIPE library collection: Delta47_JCRB cell viability assay (AID 1918925; note: nearly all actives have a fitted effect of over 45% in size). To be noted: Delta47 myeloma viability, CellTiter-Glo ATP, 48 h; series mostly up to 45.8 µM. The method, boiled down: (§2)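 Relative luminescence from CellTiter-Glo served as the viability signal, referenced to DMSO-treated (100%) and cell-free medium (0%) controls. Treatment lasted 48 hours at 37C with 500 cells per well.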
Background: In ATP-based viability assays light output follows the ATP content of the culture.

The nature of assay [3]: Quantitative High-Throughput drug screen in 47 multiple myeloma cell lines against the NCATS MIPE library collection: EJM_DSMZ cell viability assay (AID 1918926; note: nearly all actives have a fitted effect of over 30% in size). To be noted: EJM myeloma cell viability, CellTiter-Glo ATP, 48 h; series mostly up to 45.8 µM. The procedure, abridged:
as §2

The nature of assay [4]: Quantitative High-Throughput drug screen in 47 multiple myeloma cell lines against the NCATS MIPE library collection: AMO1_DSMZ cell viability assay (AID 1918927; note: nearly all actives have a fitted effect of over 30% in size). To be noted: AMO1 myeloma cells viability, CellTiter-Glo ATP luminescence, 48 h; series mostly up to 45.8 µM. The procedure, abridged:
as §2

A short description of assay [5]: Quantitative High-Throughput drug screen in 47 multiple myeloma cell lines against the NCATS MIPE library collection: ARD_JJKsccE7 cell viability assay (AID 1918929). To be noted: ARD myeloma cell line viability, CellTiter-Glo, 48 h; series mostly up to 45.8 µM. The procedure, abridged: as §2
Assay [6] can be described thus: Quantitative High-Throughput drug screen in 47 multiple myeloma cell lines against the NCATS MIPE library collection: KHM11_PLB cell viability assay (AID 1918962). Note: nearly all actives have a fitted effect of over 35% in size. To be noted: KHM11 myeloma cell viability, CellTiter-Glo ATP luminescence, 48 h; series mostly up to 45.8 µM. The procedure, abridged: as §1
The nature of assay [7]: Quantitative High-Throughput drug screen in 47 multiple myeloma cell lines against the NCATS MIPE library collection: JIM3_ECACC cell viability assay (AID 1918963; note: nearly all actives have a fitted effect of over 35% in size). To be noted: JIM3 myeloma viability, CellTiter-Glo ATP, 48 h; series mostly up to 45.8 µM. The procedure, abridged:
as §1

Assay [8] can be described thus: Quantitative High-Throughput drug screen in 47 multiple myeloma cell lines against the NCATS MIPE library collection: JIM1_ECACC cell viability assay (AID 1918964). To be noted: JIM1 myeloma viability, CellTiter-Glo ATP luminescence, 48 h; series mostly up to 45.8 µM. The procedure, abridged: as §2
Assay [9] in a line: Quantitative High-Throughput drug screen in 47 multiple myeloma cell lines against the NCATS MIPE library collection: INA6_PLB cell viability assay (AID 1918965; note: nearly all actives have a fitted effect of over 55% in size). To be noted: INA6 myeloma viability, CellTiter-Glo ATP luminescence, 48 h; series mostly up to 45.8 µM. The method, boiled down: (§3)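 Steps: seed 500 cells per well; pin-transfer MIPE 4.0 library; incubate 48 h at 37C, 5% CO2, humidified; add CellTiter-Glo, 5 min room temperature; read luminescence.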

Assay [10] can be described thus: Quantitative High-Throughput drug screen in 47 multiple myeloma cell lines against the NCATS MIPE library collection: JJN3_DSMZ cell viability assay (AID 1918966; note: nearly all actives have a fitted effect of over 50% in size). To be noted: JJN3 myeloma cells viability, CellTiter-Glo ATP, 48 h; series mostly up to 45.8 µM. The procedure, abridged:
as §2

A short description of assay [11]: Quantitative High-Throughput drug screen in 47 multiple myeloma cell lines against the NCATS MIPE library collection: H1112_PLB cell viability assay (AID 1918967; note: nearly all actives have a fitted effect of over 30% in size). To be noted: H1112 myeloma cells viability, ATP luminescence, 48 h; series mostly up to 45.8 µM. The method, boiled down: as §2
A short description of assay [12]: Quantitative High-Throughput drug screen in 47 multiple myeloma cell lines against the NCATS MIPE library collection: Karpas25_ECACC cell viability assay (AID 1918968; note: nearly all actives have a fitted effect of over 35% in size). To be noted: Karpas25 myeloma viability, CellTiter-Glo ATP, 48 h; series mostly up to 45.8 µM. The procedure, abridged: as §2
Assay [13] can be described thus: Quantitative High-Throughput drug screen in 47 multiple myeloma cell lines against the NCATS MIPE library collection: KMS12BM_JCRB cell viability assay (AID 1918971). Note: nearly all actives have a fitted effect of over 35% in size. To be noted: KMS12BM myeloma viability, CellTiter-Glo ATP, 48 h; series mostly up to 45.8 µM. The procedure, abridged:
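Inhibition of cell viability is measured here. Each line was plated at 500 cells per well, treated with MIPE 4.0 drugs, kept 48 hours at 37C, then assayed for ATP content by CellTiter-Glo luminescence.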

A short description of assay [14]: Quantitative High-Throughput drug screen in 47 multiple myeloma cell lines against the NCATS MIPE library collection: ARP1_JJKsccF8 cell viability assay (AID 1918928; note: nearly all actives have a fitted effect of over 40% in size). To be noted: ARP1 myeloma cells viability, CellTiter-Glo ATP, 48 h; series mostly up to 45.8 µM. The method, boiled down:
(§4)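 Myeloma cells at 500 per well in 1536-well format treated with MIPE 4.0 library by pin transfer for 48 h at 37C, 5% CO2. Viability from ATP luminescence (CellTiter-Glo), normalized to DMSO (100%) and media-only (0%) wells.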

Assay [15] can be described thus: Quantitative High-Throughput drug screen in 47 multiple myeloma cell lines against the NCATS MIPE library collection: Karpas620_DSMZ cell viability assay (AID 1918959). Note: nearly all actives have a fitted effect of over 30% in size. To be noted: Karpas620 myeloma viability, CellTiter-Glo ATP luminescence, 48 h; series mostly up to 45.8 µM. The procedure, abridged:
as §1

Assay [16] is described as follows: Quantitative High-Throughput drug screen in 47 multiple myeloma cell lines against the NCATS MIPE library collection: KMS27_JCRB cell viability assay (AID 1918970). Note: nearly all actives have a fitted effect of over 30% in size. To be noted: KMS27 myeloma cells, CellTiter-Glo ATP viability, 48 h; viability (% of DMSO): at 45.8 µM (top of the series). The procedure, abridged: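 Viability inhibition screen, 48 h compound exposure, luminescent ATP read-out.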

A short description of assay [17]: Quantitative High-Throughput drug screen in 47 multiple myeloma cell lines against the NCATS MIPE library collection: KMM1_JCRB cell viability assay (AID 1918960). Note: nearly all actives have a fitted effect of over 30% in size. To be noted: KMM1 myeloma viability, CellTiter-Glo ATP luminescence, 48 h; series mostly up to 45.8 µM. The procedure, abridged: as §4
Assay [18] can be described thus: Quantitative High-Throughput drug screen in 47 multiple myeloma cell lines against the NCATS MIPE library collection: Karpas417_ECACC cell viability assay (AID 1918961). To be noted: Karpas417 myeloma viability, CellTiter-Glo ATP luminescence, 48 h; viability (% of DMSO): at 45.8 µM (top of the series). The procedure, abridged: as §3
Potency is the fitted concentration of half-maximal effect.

`CCOC(=O)N1CCN([N+]([O-])=NOc2cc(ON=[N+]([O-])N3CCN(C(=O)OCC)CC3)c([N+](=O)[O-])cc2[N+](=O)[O-])CC1`: the Potency in [1] is 4.69 µM (active); in assay [2], 4.69 µM (active); in [3], 2.64 µM (active); in assay [5], 0.0526 µM (active); in [6], 6.62 µM (active); in [7], 9.35 µM (active). The Potency in [9] was 2.35 µM (active); in assay [10], 2.96 µM (active); in [11], 5.9 µM (active); in assay [12], 2.64 µM (active); in assay [13] it was 5.26 µM (active). In addition, the Potency entry in [4] and in [8] was “inactive” in each case.

As to `CCCCC[C@H](O)C=C[C@H]1[C@H](O)CC(=O)[C@H]1CC=CCCCC(=O)O`, the Potency result in assay [1], in assay [2], in assay [4], in assay [14], in [5] and in assay [15] was “inactive” in each case. Besides, the Potency result in assay [16] is “inactive”. Moreover, the Potency in assay [6] was 5.9 µM (active); in assay [9], 18.7 µM (active); in [13], 20.9 µM (active).

Turning to `COc1cc(F)c(C(C)C)cc1-c1ccc(C(F)(F)F)cc1CN1C(=O)O[C@H](c2cc(C(F)(F)F)cc(C(F)(F)F)c2)[C@@H]1C`, the Potency entry in [1], in [2], in [3], in assay [4], in assay [5] and in [15] was “inactive” each time. In addition, the Potency entry in assay [17], in assay [7], in [8], in assay [11], in assay [12] and in assay [16] was “inactive” in each case. In assay [13], the Potency was 3.32 µM (active).

In the case of `CC(C)=CCCC(C)=CCCC(C)=CCCC(C)=CCCC(C)=CCCC(C)=CCCC(C)=CCCC(C)=CCCC(C)=CCO`, the Potency entry in assay [1], in [2], in assay [4], in assay [14], in [5] and in assay [15] was “inactive” each time. In addition, the Potency result in assay [7], in assay [8], in [9], in assay [12], in [16] and in assay [13] was “inactive” each time.

Take `CC1(C)OC2CC3C4CC(F)C5=CC(=O)C=CC5(C)C4C(O)CC3(C)[C@]2(C(=O)CO)O1` (stereo partly specified): the Potency result in [1], in assay [2], in assay [3], in assay [4], in [15] and in assay [7] was “inactive” throughout. Further, the Potency entry in [9], in [10], in [11] and in assay [16] was “inactive” in each case. Also, the results for the Potency in [14] and in assay [12] were 0.0209 µM (active) and 0.0833 µM (active), respectively.

Turning to `CCC(C)SSc1ncc[nH]1` (stereo unspecified), the Potency in assay [1] is 16.6 µM (active); in assay [2], 10.5 µM (active); in assay [3], 13.2 µM (active); in [4] it was 9.35 µM (active); in [14], 9.35 µM (active); in [15], 4.69 µM (active). In addition, the Potency in [17] was 3.32 µM (active); in assay [18] it was 2.35 µM (active); in [6], 13.2 µM (active); in assay [7] it was 14.8 µM (active); in assay [8] it was 5.9 µM (active); in [9] it was 4.69 µM (active). Further, the Potency was 4.69 µM (active) in assay [10], 4.18 µM (active) in [12], 10.5 µM (active) in assay [16] and 13.2 µM (active) in assay [13].
